# Measured values: PubChem BioAssay (EPA / NIEHS)
# The source made the active and inactive calls. How the source made its calls: active means hit-call score of the fitted dose curve at least 0.9, where 1 is the maximum; inactive means score below 0.9.
# Read-out: UDP glucuronosyltransferase (UGT1A1), UGT1A1 (gene 54658)
# Assay: LTEA_HepaRG_UGT1A1: Life Technologies and Expression Analysis (LTEA) Assay for UDP glucuronosyltransferase (UGT1A1) using HepaRG (AID 2283538)
# Details: mRNA level, 48 h; actives raise or lower the signal
# Experimental: LTEA_HepaRG is a cell based, multiplexed-readout assay that uses HepaRG, a human liver cell line, with measurements taken at 48 hours after chemical dosing on a 96-well plate.LTEA_HepaRG_UGT1A1 is one of 102 assay component(s) measured in the LTEA HepaRG cell culture assay. It is a marker of Steatosis/NR mediated metabolism.Data from the assay component LTEA_HepaRG_UGT1A1 was analyzed into 1 endpoint. This assay endpoint, LTEA_HepaRG_UGT1A1, was analyzed with bidirectional fitting relative to DMSO as the negative control and baseline of activity. Using a type of inducible reporter, measures of mRNA induction for gain or loss-of-signal activity can be used to understand regulation of transcription factor activity. To generalize the intended target to other relatable targets, this assay endpoint is annotated to the transferase intended target family, where the subfamily is glucuronosyltransferase.
# A total of 1060 chemcials from the ToxCast library were tested in eight-point concentration-response experiments. Cell culture and cytotoxicity assays were conducted at Thermo Fisher Scientific's Custom Services facility (Madison, WI). A single lot of human HepaRG cells (Thermo Fisher Scientific, Frederick, MD) was used for the cell culture experiments. 96-well format collagen type I coated plates of human HepaRG cells were prepared using established methods. Briefly, cryopreserved HepaRG cells were thawed, plated at a density of approximately 100,000 cells/well in HepaRG Thaw, Plate, and General Purpose media (HPRG770, Thermo Fisher Scientific), and incubated for 48 hours. 0.5% DMSO was selected as vehicle control to balance the requisite need of DMSO in HepaRG cultures to maintain differentiation (for example, baseline metabolism, proportions of hepatocytes vs. cholangiocytes), while enabling further hepatic receptor pathway activation (for example, PXR and CAR) in response to chemical exposure. 48 hours after plating, the culture medium was replaced with HepaRG Serum-Free Incudtion Media. Cells were exposed to each test chemical in duplicate and maintained in CO2 incubators for another 48 hours. Chemical plates were thawed to room temperature and 200x concentrations of treatment groups were prepared. 8-point conentration-reponse curves were made with the highest exposure at 100 uM, followed by half-log dilutions, all in 0.5% DMSO. Each test plate contained variouse controls, induction positive controls (1mM phenobarbital), cytotoxicity positive controls ([…] aflatoxin B1), vehicle controls (0.5% DMSO), and total lysis controls (0.5% DMSO). Cell morphology images were taken using an Essen IncuCyte FLR automated microscope, with six 96-well plates imaged in about 24 minutes. Images were captured and exported and JPEG files. Spent culture media was transfered to black-well plates for the LDH assay, and remaining media was sorted at -80 C for later use. Cells were treated with RLT buffer and frozen until shipped for gene expression analysis. Total RNA was isolated from the cell suspension in 75 uL of Buffer RLT (Qiagen, Germantown, MD 20874) by Quintiles/Expression Analysis (Durham, NC) using a custom isolation procedure. Total RNA from each plate well was transferred to a preamplification plate. Fluidigm's 96.96 Dynamic ArrayTM (Fluidigm, Amsterdam, the Netherlands) technology was used for gene expression analyses by quantitative reverse transcription polymerase chain reaction (qRT-PCR, performed by Quintiles/Expression Analysis, Durham, NC)89. Standard TaqManTM Assays (Applied Biosystems/ThermoFisher Scientific, Foster City, CA) were used to assess the expression of 93 genes selected based on their selectivity and sensitivity to important hepatic receptors known to be modulated by environmental chemicals; importance in human hepatocyte functionality; and hepatotoxicity. […]
Compound,outcome,AC50
O=C1CCCCC1,inactive,–
CS(=O)(=O)c1ccc([C@@H](C[C@H]2CCC(=O)C2)C(=O)Nc2cnccn2)cc1Cl,inactive,–
Cn1cnc2c1c(=O)[nH]c(=O)n2C,inactive,–
CN(C)C(=O)NC1(c2ccccc2)CCN(CC[C@@]2(c3ccc(F)c(F)c3)CN(C(=O)c3ccccc3)CCO2)CC1,inactive,–
C/C=C/C=C/C(=O)O,–,0.171 µM (active)
CCN(CC)CCOc1ccc(C(=C(Cl)c2ccccc2)c2ccccc2)cc1,–,80.1 µM (active)
C=CCc1ccc(OC)c(OC)c1,inactive,–
CC(=O)OC1CC(C)OC(C)O1 (stereo not given),inactive,–
CN(C)CCCN1c2ccccc2Sc2ccc(Cl)cc21,inactive,–
CN(C)C(=O)NC1(c2ccccc2)CCN(CCC[C@]2(c3ccc(Cl)c(Cl)c3)CCCN(C(=O)c3ccccc3)C2)CC1,–,22 µM (active)
Cc1ccc(C(C)(C)C)c(O)c1,inactive,–
CCCCC(CC)COP(=O)(OCC(CC)CCCC)OCC(CC)CCCC (stereo not given),–,13.3 µM (active)
O=C1NC(=O)C(c2ccccc2)(c2ccccc2)N1,–,19.3 µM (active)
CC(=O)CC(c1ccccc1)c1c(O)c2ccccc2oc1=O (stereo not given),inactive,–
CC(C)(C)c1ccccc1,inactive,–
O=C1OC(c2ccc(O)cc2)(c2ccc(O)cc2)c2ccccc21,–,82 µM (active)
CC(=O)O,inactive,–
NC(=Nc1ccccc1)Nc1ccccc1,inactive,–
CC(C)NCC(O)c1ccc(O)c(O)c1 (stereo not given),–,0.111 µM (active)
Oc1ccc(O)cc1,inactive,–

Compound,outcome,AC50
CC(C)OC(=O)C(C)(C)Oc1ccc(C(=O)c2ccc(Cl)cc2)cc1,–,3.76 µM (active)
CC(=O)O[C@]1(C(C)=O)CC[C@H]2[C@@H]3C=C(Cl)C4=CC(=O)[C@@H]5C[C@@H]5[C@]4(C)[C@H]3CC[C@@]21C,–,72.3 µM (active)
Cc1cn([C@H]2C=C[C@@H](CO)O2)c(=O)[nH]c1=O,inactive,–
CCCCc1nc2cccnc2n1Cc1ccc(-c2ccccc2-c2nnn[nH]2)cc1,–,18.8 µM (active)
CC(=O)[C@@]1(O)CC[C@H]2[C@@H]3CCC4=CC(=O)CC[C@]4(C)[C@H]3CC[C@@]21C,inactive,–
NC1CCCCC1,inactive,–
C=CCCCCCCCCCCCC,inactive,–
O=C1c2c(O)cccc2Cc2cccc(O)c21,inactive,–
CCCC[C@H]1CN(CC2CCOCC2)C(=O)OC12CCN(C1(C)CCN(C(=O)c3c(C)ncnc3C)CC1)CC2,inactive,–
CC(=O)OCC(COC(C)=O)OC(C)=O,inactive,–
c1ccc2occc2c1,inactive,–
Nc1nc(=S)c2[nH]cnc2[nH]1,inactive,–
CCCCOC(=O)CCCCC(=O)OCCCC,inactive,–
O=NO,inactive,–
CCCCC(CC)COC(=O)CCCCCCCC(=O)OCC(CC)CCCC (stereo not given),inactive,–
Oc1ccccc1O,inactive,–
CC1(C)C(=O)NC(=O)N1CO,inactive,–
CCCC(=O)O,inactive,–
CCC(C)N(C)C(=O)c1cc2ccccc2c(-c2ccccc2Cl)n1 (stereo not given),–,2.1 µM (active)
O=Cc1ccccc1C=O,inactive,–
